Compounds with a hit are over-represented: about 6.1% of the library has one in this group of screens.
M1 antagonist: blocks the rat M1 muscarinic receptor response to acetylcholine; P08482; CHO-M1 cells, Fluo-4 calcium, ACh EC80 antagonist mode; stronger effect = lower value; B-score at 10 µM; hit rate 3.4% among 64,000;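 active = calcium fluorescence response, raw or row-and-column corrected B-score, differing from the plate sample mean either way at a set confidence level, mostly lower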
M1 agonist: M1 muscarinic receptor agonism | B-score at 10 µM | CHO-M1 cells, Fluo-4 calcium fluorescence, agonist mode; stronger effect = higher value | AID 626 | hit rate 3% among 64,000;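 active = fluorescence rise, raw or as B-score row- and column-corrected plate score, outside the 99.7% band of its plate's samples, either direction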
Cdc25B block: human M-phase inducer phosphatase 2 inhibition; recombinant Cdc25B, OMFP fluorescence Ex485/Em525; inhibition, %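 (compounds tested at 10 µM final in the well)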; AID 368; hit rate 0.1% among 65,000; P30305; in the data active = inhibition above about 50%
Target sequence (P30305 whole entry, looked up): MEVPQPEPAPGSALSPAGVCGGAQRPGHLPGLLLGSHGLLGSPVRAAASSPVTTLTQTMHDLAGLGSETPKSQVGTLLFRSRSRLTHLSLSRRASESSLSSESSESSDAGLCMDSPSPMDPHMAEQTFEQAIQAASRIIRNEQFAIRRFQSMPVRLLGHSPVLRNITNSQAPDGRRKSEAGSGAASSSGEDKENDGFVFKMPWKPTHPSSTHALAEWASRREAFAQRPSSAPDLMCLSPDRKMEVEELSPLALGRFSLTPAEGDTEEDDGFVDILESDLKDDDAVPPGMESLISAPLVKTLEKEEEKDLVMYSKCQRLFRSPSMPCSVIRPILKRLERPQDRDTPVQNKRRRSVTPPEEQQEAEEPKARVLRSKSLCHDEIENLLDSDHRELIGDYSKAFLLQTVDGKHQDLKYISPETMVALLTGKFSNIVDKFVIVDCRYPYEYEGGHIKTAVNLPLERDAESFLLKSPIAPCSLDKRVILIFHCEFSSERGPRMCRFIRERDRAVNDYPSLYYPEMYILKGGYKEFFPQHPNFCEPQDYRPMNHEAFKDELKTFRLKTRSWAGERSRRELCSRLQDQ
MMP-13 inhibitor: inhibitors of human MMP13 | inhibition, % at 4 µM | P45452 | MMP-13 fTHP FRET cleavage, Mca fluorescence | hit rate 0.07% among 65,000;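 active = inhibition above the mean of compound-free control plate wells plus 3 SD, cut at about 14% in these data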
Hsp90 block: displaces geldanamycin probe from tumor Hsp90; P07900; NCI-N417 lysate Hsp90, Cy3B-geldanamycin FP displacement; inhibition, % at 30 µM; hit rate 0.35% among 64,000; AID 429;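 active = inhibition above 50%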
MKP-1 inh: human dual specificity phosphatase 1 inhibition; P28562; recombinant MKP-1, OMFP hydrolysis fluorescence; inhibition, %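 (compounds tested at a single concentration somewhere between 10 and 100 µM)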; hit rate 0.15% among 65,000; AID 374;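 active = inhibition above about 50%, limit read from the data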
A number is an active result; – = inactive; · = no result shown.

SMILES	M1 antagonist	M1 agonist	Cdc25B block	MMP-13 inhibitor	Hsp90 block	MKP-1 inh
O=C(Nc1cnc2ccccc2c1)c1ccco1	–	–	–	–	–	–
N#CC1=C(N)C(C#N)(C#N)[C@H](c2ccoc2)[C@H]2CN(Cc3ccccc3)CC=C12	–	26	–	–	–	–
Cc1nc2cc(N3CCCCC3)c(NC(=O)c3cccnc3)cc2c(=O)n1Cc1ccccc1	2.8	–	–	–	–	–
CCCn1c(=O)c(C(=O)Nc2c(C)n(C)n(-c3ccccc3)c2=O)c(O)c2ccccc21	-11	–	–	–	–	–
Cc1cccc(C2CN(C)CCc3c2cc(O)c(O)c3Cl)c1 (configuration not stated)	·	·	·	·	69	·
COc1ccc(CC(=O)NC2CCN(CC(=O)Nc3ccc4c(c3)OCCO4)CC2)cc1OC	–	–	–	–	–	–
CCCCCC(=O)N1CC2(C)CN(C(=O)CCCCC)CC(C)(C1)C2=O	–	–	–	–	120	–
Cc1ccc(-c2c3c(=O)n(C)c(=O)n(C)c3c3nnc4ccccc4n23)cc1	–	–	–	–	–	–
c1ccc(SCc2nc(-c3ccncc3)no2)cc1	–	–	–	–	–	74
CC1CCN(S(=O)(=O)c2ccc3c(c2)c(=O)c(C(=O)NC2CCCC2)cn3C)CC1	–	–	–	–	–	50
CCOC(=O)N1CCN(CC(O)COC2CC(C)CC(C)(C)C2)CC1 (configuration not stated)	–	–	–	–	–	–
COc1ccc(Cn2nnnc2C(c2ccccc2)N2CCN(C3CCCC3)CC2)cc1 (configuration not stated)	1.9	–	–	–	–	–
C=CCN1CCc2c(cc(O)c(O)c2Cl)C(c2ccccc2)C1 (configuration not stated)	·	·	·	·	76	·
Cc1ccc2oc(=O)c3cnn(CC(=O)NCCCOC(C)C)c3c2c1	–	–	–	–	–	–
C1=C(c2ccc(-c3ccccc3)cc2)Nc2ncnn2C1c1ccco1 (configuration not stated)	–	44	–	–	–	–
C=CCNC1=C(Cl)C(=O)N(c2ccccc2Cl)C1=O	–	–	–	–	–	–
COc1cccc(N2CC(C(=O)Nc3ccc(C(=O)OC(C)C)cc3)CC2=O)c1 (configuration not stated)	·	·	–	–	–	–
Cc1nc2cc(NCc3nc4ccccc4n3Cc3ccccc3)ccc2n1C	–	–	–	–	–	–
CC1(C)CCC2=C(O1)c1ccccc1C(=O)C2=O	·	·	·	·	89	·
C=CCn1cnc2c(c1=O)c1nc3ccccc3nc1n2-c1ccccc1	-14	–	–	–	–	–
COc1ccc(C2C=C(c3ccc(C)cc3)Nc3ncnn32)cc1 (configuration not stated)	–	33	–	–	–	–
C/C(NCc1cccnc1)=C(\C#N)C(=O)NCc1ccccc1	2.2	–	–	–	–	–
Cc1ccc(NC(=O)COC(=O)c2ccc3c(c2)NC(=O)C2CCCN32)cc1C (configuration not stated)	–	–	–	–	–	54
COc1cc(OC)c(-c2nn3c(-c4ccco4)nnc3s2)cc1OC	–	4.4	–	–	–	–
C=CCN1CCc2cc(O)c(O)cc2C(c2ccccc2)C1 (configuration not stated)	·	·	·	·	56	·
SMILES	M1 antagonist	M1 agonist	Cdc25B block	MMP-13 inhibitor	Hsp90 block	MKP-1 inh
C=CCn1cnc2c(c1=O)c1nc3ccccc3nc1n2/N=C/c1ccccn1	-4.1	8.1	–	–	–	–
CCOC(=O)C1CCCN(C(=O)c2c(-c3ccccc3Cl)noc2C)C1 (configuration not stated)	–	–	–	–	–	–
Cc1cc2c(=O)n(NC(N)=O)c(C)nc2s1	–	–	–	–	–	–
Cc1c(Cl)cccc1NC(=O)CSc1nnc(CCNC(=O)OC(C)(C)C)o1	–	–	–	–	–	–
O=C(c1ccc2nc(-c3ccco3)c(-c3ccco3)nc2c1)N1CCN(c2ccccc2)CC1	–	5.7	–	–	–	–
Cc1nn(Cc2ccc(C(=O)Nc3nccs3)cc2)c(C)c1Cl	–	–	–	–	–	–
O=c1[nH]c(SCc2cccc(Cl)c2)nc2c1CCCC2	–	–	–	–	–	–
O=C1NC(c2ccccc2)C(C(=O)c2cccs2)C(O)(C(F)(F)F)N1 (configuration not stated)	–	–	–	–	–	–
CCCCn1cc(SCC(=O)O)c2ccccc21	21	–	–	–	–	–
O=C(NCCCN1CCOCC1)NC12CC3CC(CC(C3)C1)C2	–	–	–	–	–	–
C=CCN1C(=O)C2(C(C#N)=C(N)Oc3n[nH]c(CCC)c32)c2ccccc21 (configuration not stated)	–	–	–	–	–	–
CCNc1nc2c(c(=O)n(C)c(=O)n2C)n1Cc1ccc(Cl)cc1	–	2.6	–	–	–	–
Cc1ccc(CN2CCNC(=O)C2CC(=O)O)cc1 (configuration not stated)	–	–	–	–	–	–
C=CCn1cnc2c(c1=O)c1nc3ccccc3nc1n2/N=C/c1cccc(OC)c1OC	–	4.8	–	–	–	–
COc1ccc(C2C=C(c3ccc(Br)s3)Nc3ncnn32)cc1OC (configuration not stated)	–	120	–	–	–	–
CCOC(=O)CN1CC23C=CC(O2)C(C(=O)Nc2cc(OC)ccc2OC)C3C1=O (configuration not stated)	–	–	–	14	–	–
COc1cccc(Nc2nc(=O)[nH]nc2C)c1	–	–	–	–	–	–
Cc1ccc(-n2ncc3c(=O)n(CC(=O)N4CCCc5ccccc54)cnc32)cc1C	–	–	–	–	–	–
CCC(NC(=O)Nc1cc(OC)c(OC)c(OC)c1)(C(F)(F)F)C(F)(F)F	2.4	–	–	–	–	–
CCOc1ccc(N(CC(=O)N2CCN(c3ccccc3)CC2)S(=O)(=O)c2c(C)noc2C)cc1	–	–	–	–	–	–
c1ccc(N2CCN(c3nc(NCc4ccco4)c4ccccc4n3)CC2)cc1	–	–	–	–	–	–
COC(=O)c1c(NC(=O)CN2CCN(c3ccccc3OC)CC2)c2c(C)cccc2n1C	–	–	–	–	–	–
CC(C)N(C(=O)NC(=O)NCC1CCCO1)S(C)(=O)=O (configuration not stated)	–	–	–	–	–	–
CCn1c(C)cc2c(c1=O)C(c1ccccc1Br)C(C#N)=C(N)O2 (configuration not stated)	·	·	–	–	–	–

Compound activity from PubChem BioAssay.
